This is a sample that favours compounds with a hit; in the whole collection about 19% have one here.
DT40 TDP1 no CPT: qHTS for Inhibitors of human tyrosyl-DNA phosphodiesterase 1 (TDP1): qHTS in cells in absence of CPT; Potency, µM (highest dose often 46.2 µM), inactives show at the top dose activity change, negative = growth inhibition, most hits filed as inhibitors; DT40 Tdp1-/- hTDP1 cells, no CPT, ATP luminescence, 48 h; 420,000 compounds, 15% hits; further: potency means the concentration at half of the fitted maximal effect; nearly all actives have a fitted effect of over 55% in size
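Seeded 400 DT40-hTDP1 cells/well (vehicle DMSO, no 20 nM CPT); pinned compounds; ≥48 hr at 37 °C; CellTiter-Glo luminescence as viability measure.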
ELG1 repair inh: blocks ELG1-dependent DNA repair in HEK293T cells | HEK293T ELG1-luciferase reporter, luminescence, 16 h; DNA damage induced by 5-fluorouridine | Potency, µM (highest dose often 46.1 µM), for the others: top-dose activity change, negative = inhibition, hits mostly inhibitors | 330,000 compounds, 2.3% hits | AID 504467; further: potency means the concentration at half of the fitted maximal effect; nearly all actives have a fitted effect of over 55% in size
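Cells (2,000 per well) received 5-fluorouridine plus test compound or DMSO and were incubated 16 hr at 37 °C, 5% CO2. Luciferase activity was read by luminescence 30 min after ONE-Glo addition; signal suppression marked inhibition of damage-induced ELG1 function.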
HT1080NT lethal: kills 2HG-producing HT-1080-NT fibrosarcoma cells. AID 686970. HT-1080-NT fibrosarcoma viability, CellTiter-Glo ATP luminescence, 48 h. Potency, µM (top dose mostly 46.1 µM), inactives show at the top dose activity, negative = less viability, hits mostly cytotoxic. 360,000 compounds, 1.6% hits;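 further: NT is the 2HG producing partner of a matched IDH1 knockdown line; potency means the concentration at half of the fitted maximal effect; 0% = DMSO-treated cells and -100% = media-only wells without cells; nearly all actives have a fitted effect of over 55% in size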
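Viability of the 2HG-overproducing fibrosarcoma line after 48 hours of compound exposure at 37 degrees C was determined by luminescence with CellTiter-Glo, and concentration-effect curves were then fitted and categorized.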
HT1080 IDH1KD tx: toxicity to HT-1080 IDH1 knockdown cells (counter line); Potency, µM (titrated, usually from 46.1 µM), for the others: at the highest dose activity, negative = toxicity, hits mostly cytotoxic; HT-1080 IDH1 knockdown viability, ATP luminescence, 48 h; AID 686971; 360,000 compounds, 2% hits;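 further: potency means the concentration at half of the fitted maximal effect; 0% = DMSO wells and -100% = cell-free medium wells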
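% activity derives from luminescence (CellTiter-Glo), normalised to DMSO and no-cell wells. HT-1080-IDH1KD cells, 750/well, had 48 h compound exposure at 37 °C.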
IL1B secr inh: inflammasome signaling inhibition, IL-1 beta readout; THP-1 LPS/ATP IL-1B secretion, AlphaLISA, 16 h; active compounds read low; activity change, % at 57.5 µM; 360,000 compounds, 4.7% hits; in the data active means activity change below about -50%; inconclusive means mostly about -30% to -49%
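Secreted IL-1B measured by AlphaLISA bead assay after 16 h compound exposure of THP-1 cells; compounds (final up to 57.5 uM) added 1 h before LPS (250 ng/mL) and ATP (1.25 mM) stimulation; lower signal means less secretion.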
DT40 TDP1 CPT: DT40-hTDP1 cell growth loss with CPT. chicken DT40 Tdp1-/-;hTDP1 cells + 20 nM CPT, ATP luminescence, 48 h. Potency, µM (titrated, usually from 46.2 µM), without a hit: at the highest dose activity change, negative = growth inhibition, usual class: inhibitors. 420,000 compounds, 12% hits. AID 686979; further: potency means the concentration at half of the fitted maximal effect; nearly all actives have a fitted effect of over 55% in size
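Cell growth measured by CellTiter-Glo luminescence after a minimum 48 h, 37 C compound exposure with 20 nM CPT in Tdp1-knockout DT40 cells stably expressing hTDP1, seeded 400/well; qHTS titration format.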
* = called active by the depositor. Unless noted, the call rests on the fitted dose curve; in most records, active means well fitted curve in the direction sought with a large enough effect; inconclusive means small, poorly fitted or top-dose-only effect, or another doubt; inactive means no such curve, though single readings can be large; an effect the other way counts as inactive or inconclusive. Unless noted, on the % scale 0 is the no-effect control and ±100 the full control effect.

Results for O=C(Nc1ccccc1Cl)c1cc[n+]([O-])cc1 ?
DT40 TDP1 no CPT: inconclusive; ELG1 repair inh: 23%; HT1080NT lethal: 28%; HT1080 IDH1KD tx: 4%; IL1B secr inh: -4; DT40 TDP1 CPT: -4%

Results for O=C(Nc1ccc(Nc2ccccc2)cc1)c1c(Cl)cccc1Cl ?
DT40 TDP1 no CPT: 21µM*; HT1080NT lethal: -20%; HT1080 IDH1KD tx: inconclusive; IL1B secr inh: -87*; DT40 TDP1 CPT: inconclusive

Results for Cc1ccc(S(=O)(=O)N2CCC(=O)N(C(COCc3cccc(Cl)c3)C(C)C)CC2)cc1 (stereo unspecified) ?
DT40 TDP1 no CPT: 21µM*; ELG1 repair inh: -11%; HT1080NT lethal: -2%; HT1080 IDH1KD tx: 3%; IL1B secr inh: 14; DT40 TDP1 CPT: inconclusive

How did CCC(C)(C)n1nnnc1C(c1ccc(O)c(OC)c1)N1CCN(c2nc3ccccc3s2)CC1 (stereo unspecified) do in these assays?
DT40 TDP1 no CPT: 16µM*; ELG1 repair inh: -13%; HT1080NT lethal: 6%; HT1080 IDH1KD tx: 2%; IL1B secr inh: 15; DT40 TDP1 CPT: inconclusive

How did CN(C)c1ncc2nc(-c3ccc(Cl)cc3)c(=O)n(C)c2n1 do in these assays?
DT40 TDP1 no CPT: 12%; DT40 TDP1 CPT: 2%

How did COc1cc2c(NC3CCN(C)CC3)nc(N3CCCN(C)CC3)nc2cc1OCCCN1CCCCC1 do in these assays?
DT40 TDP1 no CPT: 10µM*; DT40 TDP1 CPT: 18µM*

How did O=C(Cc1ccc(NC(=O)C2CCCN(C(=O)CCc3ccccc3)C2)cc1)Nc1cccc(C(=O)N2CCCC2)c1 (stereo unspecified) do in these assays?
DT40 TDP1 no CPT: 13µM*; HT1080NT lethal: 5%; HT1080 IDH1KD tx: -4%; IL1B secr inh: 7; DT40 TDP1 CPT: 23µM*

What do the screens show for `O=c1[nH]c(-c2ccccn2)nc2ccccc12`?
DT40 TDP1 no CPT: 16µM*; ELG1 repair inh: inconclusive; HT1080NT lethal: inconclusive; HT1080 IDH1KD tx: inconclusive; IL1B secr inh: 23; DT40 TDP1 CPT: 29µM*

How did COc1ccc(NC(=O)Cn2cnc3c(oc4ccccc43)c2=O)cc1OC do in these assays?
DT40 TDP1 no CPT: -12%; DT40 TDP1 CPT: -16%

What do the screens show for `C(=N\N(Cc1ccccc1)c1ccccc1)/c1cccnc1`?
DT40 TDP1 no CPT: 3%; ELG1 repair inh: -6%; HT1080NT lethal: 1%; HT1080 IDH1KD tx: 3%; IL1B secr inh: -19; DT40 TDP1 CPT: 5%

What do the screens show for `CC(=O)N1CCOc2ccc(S(=O)(=O)N3CCC(C(=O)NCc4ccc(C)cc4)CC3)cc21`?
DT40 TDP1 no CPT: 15%; ELG1 repair inh: -3%; HT1080NT lethal: 22%; HT1080 IDH1KD tx: 2%; IL1B secr inh: 22; DT40 TDP1 CPT: -3%

Results for N#Cc1cc2c([nH]c1=S)CCCC2 ?
DT40 TDP1 no CPT: -4%; ELG1 repair inh: inconclusive; HT1080NT lethal: 16%; HT1080 IDH1KD tx: 16%; IL1B secr inh: 29; DT40 TDP1 CPT: 2%

How did Cc1cc(C)n2c(NC3CCCCC3)c(CC(C)C)nc2n1 do in these assays?
DT40 TDP1 no CPT: 18µM*; HT1080NT lethal: 21%; HT1080 IDH1KD tx: 7%; IL1B secr inh: 0; DT40 TDP1 CPT: inconclusive

What do the screens show for `COc1cccc(CN(C)CC(O)COc2cc(Cl)ccc2Cl)c1` (stereo unspecified)?
DT40 TDP1 no CPT: inconclusive; ELG1 repair inh: -2%; HT1080NT lethal: -5%; HT1080 IDH1KD tx: -7%; IL1B secr inh: -2; DT40 TDP1 CPT: inconclusive

What do the screens show for `COc1ccccc1C(=O)NC(C)c1cccc2ccccc12` (stereo unspecified)?
DT40 TDP1 no CPT: 3.7µM*; ELG1 repair inh: 0%; HT1080NT lethal: inconclusive; HT1080 IDH1KD tx: inconclusive; IL1B secr inh: -24; DT40 TDP1 CPT: 8.2µM*

Results for CCC1(CC)Cc2ccccc2C(C2=C(O)CC(C)(C)CC2=O)=N1 ?
DT40 TDP1 no CPT: -14%; ELG1 repair inh: 2%; HT1080NT lethal: 22%; HT1080 IDH1KD tx: 14%; IL1B secr inh: 2; DT40 TDP1 CPT: -11%

What do the screens show for `C/C(=N/NC(=O)Cc1cccc2ccccc12)c1cccs1`?
DT40 TDP1 no CPT: 16µM*; ELG1 repair inh: 2%; HT1080NT lethal: -2%; HT1080 IDH1KD tx: 2%; IL1B secr inh: 1; DT40 TDP1 CPT: inconclusive

What do the screens show for `COc1ccc(C(=O)CSc2nnc(-c3cc4ccccc4cc3O)n2Cc2ccco2)cc1`?
DT40 TDP1 no CPT: inconclusive; ELG1 repair inh: inconclusive; HT1080NT lethal: inconclusive; HT1080 IDH1KD tx: inconclusive; IL1B secr inh: -67*; DT40 TDP1 CPT: 21µM*

Results for COc1ccc(Br)cc1CNC(=O)C1CCCCN1S(=O)(=O)c1ccc(F)cc1 (stereo unspecified) ?
DT40 TDP1 no CPT: -29%; DT40 TDP1 CPT: -30%

Results for CCCN1CCC(=O)N([C@H](COc2ccccc2)Cc2ccccc2)CC1 ?
DT40 TDP1 no CPT: inconclusive; ELG1 repair inh: 4%; HT1080NT lethal: -1%; HT1080 IDH1KD tx: -9%; IL1B secr inh: -5; DT40 TDP1 CPT: 26µM*

Results for CCc1ccc(OC(=O)CSc2nnc(-c3ccc4c(c3)OCO4)o2)cc1 ?
DT40 TDP1 no CPT: -6%; DT40 TDP1 CPT: -1%

Results for CCc1ccccc1NC(=O)CSc1nc2n[nH]c(C)c2c(=N)n1-c1cccc(C)c1 ?
DT40 TDP1 no CPT: 3.7µM*; DT40 TDP1 CPT: 7.3µM*

Results for COC(=O)c1[nH]c2ccccc2c1NC(=O)CN1CCN(C(=O)c2ccco2)CC1 ?
DT40 TDP1 no CPT: inconclusive; ELG1 repair inh: 21µM*; HT1080NT lethal: 1%; HT1080 IDH1KD tx: 4%; IL1B secr inh: 7; DT40 TDP1 CPT: inconclusive
